SMILES strings stand for the structures. Active and inactive are the calls of the source. A call without a number means that no potency is given here. The call rests on the fitted dose curve; in most records, active means well fitted inhibition curve with a large enough effect; inconclusive means small, poorly fitted or top-dose-only effect; inactive means flat fitted curve, though single readings scatter.

Chain of ATP-dependent DNA helicase Q1 (Homo sapiens) (P46063 whole entry, looked up): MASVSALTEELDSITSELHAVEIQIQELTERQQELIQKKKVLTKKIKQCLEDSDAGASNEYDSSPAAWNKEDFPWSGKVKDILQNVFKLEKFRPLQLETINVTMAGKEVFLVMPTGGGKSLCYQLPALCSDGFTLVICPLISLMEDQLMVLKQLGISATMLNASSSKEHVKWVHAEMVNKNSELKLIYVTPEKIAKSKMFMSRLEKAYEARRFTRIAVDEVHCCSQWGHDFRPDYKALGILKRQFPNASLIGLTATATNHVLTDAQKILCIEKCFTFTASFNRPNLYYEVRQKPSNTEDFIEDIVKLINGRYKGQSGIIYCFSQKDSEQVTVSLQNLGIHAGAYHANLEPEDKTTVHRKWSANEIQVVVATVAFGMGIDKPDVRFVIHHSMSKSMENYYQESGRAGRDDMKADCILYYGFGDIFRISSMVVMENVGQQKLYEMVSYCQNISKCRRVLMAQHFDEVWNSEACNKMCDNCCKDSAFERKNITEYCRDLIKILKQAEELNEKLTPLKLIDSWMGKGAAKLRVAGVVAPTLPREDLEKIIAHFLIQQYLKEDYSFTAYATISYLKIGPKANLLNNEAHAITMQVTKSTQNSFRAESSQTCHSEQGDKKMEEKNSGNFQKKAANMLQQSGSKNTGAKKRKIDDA

The target in this assay is ATP-dependent DNA helicase Q1 (Homo sapiens) (UniProt P46063). The assay is described as follows: qHTS Validation Assay for Inhibitors of RecQ-Like Dna Helicase 1 (RECQ1) (AID 2353). Particulars: recombinant RECQ1 helicase DNA unwinding assay; series mostly up to 25.6 µM. The method, boiled down:
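RECQ1T1 50 nM; forked duplex (20 bp + 30-nt ss tails) 200 nM, ATP 2 mM final; pH 8.0, 2 mM MgCl2, 2.5 ug/ml poly(dI-dC); 15 min compound preincubation; discontinuous kinetic read over 2 h at RT.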
(Quantitative high-throughput screening tests each substance at several concentrations.)
In the case of `c1ccc2c(c1)CC(N1CCN(c3cccc4c3OCCO4)CC1)C2`, the Potency result is “inactive”.

As to `N[C@@H](Cc1ccc(F)cc1)C(=O)O`, the Potency entry was “inactive”.

For `CNC(=O)c1cc2c(cn1)[nH]c1ccccc12`, the Potency result was “inactive”.

Take `COC(=O)C(C)(N)Cc1ccc(O)cc1` (configuration not stated): the Potency entry is “inactive”.

As to `O=c1onc2cnc3ccccc3n12`, the Potency result is “inactive”.

Turning to `CC(=O)O[C@H]1CC2(C)[C@@H](C[C@@H](O)[C@H]3[C@@]4(C)CC[C@@H](O)[C@@H](C)[C@@H]4CC[C@@]32C)C1=C(CCC=C(C)C)C(=O)O` (some centres not stated), the Potency entry was “inactive”.

Regarding `NC(N)=NC(N)=Nc1cccc(Cl)c1`, the Potency entry was “inactive”.

As for `NCC(O)c1ccc(O)c(O)c1` (configuration not stated), the Potency result is “inactive”.

In the case of `O=c1ccc2c(OCCCCc3ccccc3)c3ccoc3cc2o1`, the Potency result was “inactive”.

In the case of `CCCC(=O)NCCc1c2n(c3ccc(OC)cc13)CCCc1ccccc1-2`, the Potency entry was “inactive”.

Regarding `CCCC[C@@]1(C2CCCC2)Cc2cc(OCC(=O)O)c(Cl)c(Cl)c2C1=O`, the Potency result is “inactive”.

As for `C#CC(N)CCC(=O)O` (configuration not stated), the Potency result is “inactive”.

As for `CCCn1c(=O)c2c(ncn2C)n(CCC)c1=O`, the Potency result is “inactive”.

As to `COc1ccccc1N1CCN(CCCNc2c(C)c(=O)n(C)c(=O)n2C)CC1`, the Potency result is “inactive”.

Regarding `O=c1cc(-c2ccccc2)[nH]c2nc(Cl)ccc12`, the Potency entry is “inactive”.

For `O=C(N[C@@H](Cc1ccccc1)C(=O)CCl)OCc1ccccc1`, the Potency entry is “inactive”.

For `Nc1ccc(-c2ccc3ccccc3n2)cc1`, the Potency result is “inactive”.

Take `COC(=O)C1=C(C)NC(C)=C([N+](=O)[O-])C1c1ccccc1C(F)(F)F` (configuration not stated): the Potency entry is “inactive”.

As to `Cn1c(=O)[nH]c2ncn(C)c2c1=O`, the Potency result was “inactive”.

Regarding `CCN(CC)CCCCCCCCOC(=O)c1cc(OC)c(OC)c(OC)c1`, the Potency result was “inactive”.

With `CC(=O)NNC(=O)N1Cc2ccccc2Oc2ccc(Cl)cc21`, the Potency result was “inactive”.

Turning to `Oc1cc2c(cc1O)C(c1ccccc1)CNCC2` (configuration not stated), the Potency result was “inactive”.

With `CNCCNS(=O)(=O)c1cccc2cnccc12`, the Potency entry was “inactive”.

Consider `N#C/C(=C\c1ccc(O)c(O)c1)C(=O)NCCc1ccccc1`, for which the Potency result was “inactive”.

Take `Nc1ccc(N2C(=O)c3ccccc3C2=O)c(Cl)c1`: the Potency entry is “inactive”.

For `NC1(C(=O)O)CC1`, the Potency entry was “inactive”.

Take `Nc1ccc(CCNc2ncnc3c2ncn3C2OC(CO)C(O)C2O)cc1` (configuration not stated): the Potency result is “inactive”.

Take `CCCCCCCC/C=C\CCCCCCCC(=O)NCCc1ccc(O)c(O)c1`: the Potency entry is “inactive”.

For the compound `Cn1c(=O)c2[nH]c(C3CCCC3)nc2n(C)c1=O`, the Potency entry is “inactive”.

On to `COc1cc(C(O)CO)ccc1O` (configuration not stated), for which the Potency entry is “inactive”.

As to `O=S(=O)(c1cccc2c(Cl)cccc12)N1CCCNCC1`, the Potency result is “inactive”.

For `Nc1nc2[nH]c(=O)cnc2c(=O)[nH]1`, the Potency entry is “inactive”.

In the case of `Fc1ccc(CN(C2=NCCN2)c2c(Cl)cccc2Cl)cc1`, the Potency entry was “inactive”.

Consider `CC1=C(/C=C/C(C)=C/C=C/C(C)=C\C(=O)O)C(C)(C)CCC1`, for which the Potency entry was “inactive”.

With `COc1cc(N)c(Cl)cc1C(=O)OCCN1CCCCC1`, the Potency result was “inactive”.

Consider `N=S(=O)(O)Cc1noc2ccccc12`, for which the Potency entry is “inactive”.

As for `CC(C)(CO)Cc1cc(C(C)(C)C)c(O)c(C(C)(C)C)c1`, the Potency result was “inactive”.
